Test results from PubChem BioAssay.

assay: Pseudomonas biofilm growth suppression – PAO1 strain, BacTiter-Glo luminescence, LB-PBS, primary screen (AID 1144); conditions: P. aeruginosa PAO1 biofilm, 12 h, higher = more signal

z-score, inactive:
CO[C@H]1COC(=O)CC=C[C@@H](C)COC(=O)[C@H]2CCCN2C(=O)CC=C[C@H]1C 0.106, O=C1C[C@@H](O)[C@@H](O)[C@@H]2[C@@H]3C(=O)N(C4CCCCC4)C(=O)[C@@H]3CC[C@@H]12 0.749, CN1CCc2nc(-c3ccccc3)c(-c3ccccc3)cc2C1 0.99, CC(CCC(=O)OC[C@H]1O[C@H](C#Cc2ccccc2)C=C[C@@H]1Oc1ccc(C)cc1)=NOC(C)CN1CCCCc2nc(C)c(C)cc21 (stereo not given in full) 0.455, CO[C@@H]1C=CCC(=O)N[C@@H](C)C(=O)OC[C@@H](OC)[C@H](C)C=CCC(=O)OC[C@H]1C 0.457, CO[C@@H]1[C@H](O)CO[C@H]1C=Cc1ccccc1 0.165, CO[C@H]1COC(=O)[C@H](CCSC)NC(=O)CC=C[C@@H](C)[C@H](OC)COC(=O)[C@@H](OCc2ccccc2)C=C[C@@H]1C -0.128, COc1ccc(OC[C@H]2CN3[C@@H](CC[C@@H](C)[C@@H]3c3ccc(Br)cc3)C(=O)O2)cc1 -0.225, COc1ccc(O[C@H]2C=C[C@@H](c3ccccc3)O[C@@H]2CO)cc1 0.584

assay: basal CRE-LacZ reporter activity in PC12 – cell-based, unstimulated, primary screen (AID 1145); conditions: no forskolin, luminescence, 4.5 h, higher = more signal, called active from +8 up or from −8 down

z-score, inactive:
CC(=O)OC[C@H]1O[C@@H](ON=C(C)C)[C@H](OC(C)=O)[C@@H](OC(C)=O)[C@@H]1OC(C)=O 0.499, CC(C)=CCCC(C)=CCON=C1[C@H]2CCn3c(=O)n(-c4ccccc4)c(=O)n3[C@H]2[C@H](O)[C@@H]2O[C@H]12 -0.473, COC(=O)CC=C[C@@H](C)[C@@H](C=NOC[C@@H](C)[C@H](OCc1ccccc1)C(C)C)OC 0.848, CCOC(=O)CCN1C(=O)[C@H]2[C@H]3[C@H](O)[C@H](O)CC(=NO[C@@H]4O[C@H](CO)[C@@H](O)[C@H](O)[C@H]4O)[C@@H]3CC[C@H]2C1=O -0.748, COC(=O)[C@H](C)NC(=O)CCC1CC(OC(=O)NCc2ccc3c(c2)OCO3)CC2(CCCC(COC(=O)NCCc3ccc(Cl)cc3)O2)O1 (stereo not given in full) -0.526, CC(CCN1CCCc2nc(C)c(C)cc21)=NOC[C@@H](O)COCc1ccco1 -0.0638, CC(CCN1CCCCc2nc(C)c(C)cc21)=NO[C@@H](C)c1cc(-c2c(C)cc(C)cc2C)no1 1.9, C[C@H]1CC[C@@H](C(=O)O)N[C@@H]1c1ccc(C#Cc2ccccc2)cc1 0.112, COc1ccc(O[C@H]2C=C[C@@H](c3ccccc3)O[C@@H]2COC(=O)NCc2cccc3ccccc23)cc1 0.745, CC(C)CON=C1C[C@@H](O)[C@@H](O)[C@@H]2[C@@H]3C(=O)N(C(C)(C)C)C(=O)[C@@H]3CC[C@@H]12 1.7, CC(C)CON=C1[C@H]2CCn3c(=O)n(C)c(=O)n3[C@H]2[C@H](O)[C@@H]2O[C@H]12 0.252, CCOC(=O)CCN1C(=O)[C@H]2[C@H]3[C@H](O)[C@H](O)CC(=O)[C@@H]3CC[C@H]2C1=O 0.527, CC1(C)O[C@H]2OC([C@H](O)CON3C(=O)c4ccccc4C3=O)[C@H](O)[C@H]2O1 (stereo not given in full) 0.831, COc1cccc([C@H](O)Cn2cc(-c3ccc(CON=C(C)C)cc3)nn2)c1 1.55, COCC#Cc1ccc([C@@H]2N[C@H](C(=O)O)CC[C@H]2C)cc1 -0.0755, O=C1C[C@H](c2ccccc2)[C@H](c2ccc(Br)cc2)O1 0.375, CCCNC(=O)OC[C@H]1O[C@H](CCON=C[C@@H](NS(=O)(=O)c2ccc(C)cc2)[C@H](C)C=CCC(=O)OC)C=C[C@@H]1Oc1ccc(OC)cc1 3.17, CCOC(=O)[C@H](Cc1ccccc1)NC(=O)CCC1CC(OC(=O)NCCc2ccc(F)cc2)CC2(CCCC(COC(=O)NCCOc3ccccc3)O2)O1 (stereo not given in full) -0.253, C=CC[C@@H]1C=C[C@H](Oc2ccc(C)cc2)[C@@H](COC(=O)NCc2cccc3ccccc23)O1 -0.527, O=C1C2=CC[C@H]3C(=O)N(C[C@@H]4CCCO4)C(=O)[C@H]3[C@H]2[C@H](O)[C@@H]2O[C@H]12 0.0664, CSCC[C@@H]1NC(=O)CC=C[C@@H](C)COC(=O)[C@H](C)COC1=O 0.163, COC(=O)[C@H](Cc1ccccc1)NC(=O)[C@@H](C)CO -0.0684, O=C1[C@H]2[C@H]3[C@H](O)[C@H](O)CC(=NOCc4ccccc4)[C@@H]3CC[C@H]2C(=O)N1c1cccc(Oc2ccccc2)c1 -0.658, CC(C)C(=O)N[C@H]1CCCN1C(=O)C=Cc1ccccc1 -0.255, CCN1C(=O)[C@H]2[C@H]3[C@H](O)[C@H](O)CC(=NOCC(C)C)[C@H]3CC[C@H]2C1=O -0.202, C#CCCCON=C1[C@H]2CCn3c(=O)n(Cc4cc5c(cc4Cl)OCO5)c(=O)n3[C@H]2[C@H](O)[C@@H]2O[C@H]12 -0.207, COC(=O)[C@H](C)NC(=O)CCC1CC(OC(=O)NCc2cccc3ccccc23)CC2(CCCC(COC(=O)NCCOc3ccccc3)O2)O1 (stereo not given in full) -0.709, CO[C@H]1COC(=O)CC=C[C@@H](C)COC(=O)[C@H]2CCCN2C(=O)CC=C[C@H]1C -0.837, O=C1C[C@@H](O)[C@@H](O)[C@@H]2[C@@H]3C(=O)N(C4CCCCC4)C(=O)[C@@H]3CC[C@@H]12 -0.0223, CN1CCc2nc(-c3ccccc3)c(-c3ccccc3)cc2C1 1.65, CC(CCC(=O)OC[C@H]1O[C@H](C#Cc2ccccc2)C=C[C@@H]1Oc1ccc(C)cc1)=NOC(C)CN1CCCCc2nc(C)c(C)cc21 (stereo not given in full) -0.561, CO[C@@H]1C=CCC(=O)N[C@@H](C)C(=O)OC[C@@H](OC)[C@H](C)C=CCC(=O)OC[C@H]1C 0.876, CO[C@@H]1[C@H](O)CO[C@H]1C=Cc1ccccc1 -0.164, CO[C@H]1COC(=O)[C@H](CCSC)NC(=O)CC=C[C@@H](C)[C@H](OC)COC(=O)[C@@H](OCc2ccccc2)C=C[C@@H]1C -0.0638, COc1ccc(OC[C@H]2CN3[C@@H](CC[C@@H](C)[C@@H]3c3ccc(Br)cc3)C(=O)O2)cc1 2.62, COc1ccc(O[C@H]2C=C[C@@H](c3ccccc3)O[C@@H]2CO)cc1 -0.617
